According to PubChem BioAssay:

test: small-molecule microarray binders of probe aCHRDL2, primary screen, biochemical, biotinylated probe, 635/667 nm fluorescence (AID 1100); conditions: higher = more signal

Row | Structure (SMILES) | composite z-score
1 | NC(=O)NCC#Cc1ccc2c(c1)[C@]1(C(=O)N2)[C@H](C(=O)O)[C@H]2C(=O)O[C@H](c3ccccc3)[C@H](c3ccccc3)N2[C@@H]1c1ccc(OCCO)cc1 | 0.799
2 | [N-]=[N+]=Nc1ccccc1C[C@]1(C(=O)N2CCOCC2)N=C(c2ccc(OCCCO)cc2)O[C@H]1c1ccccc1 | 1.03
3 | COc1ccc(C#Cc2ccc3c(c2)[C@]2(C(=O)N3)[C@H](c3ccc(O)cc3)N3[C@H](c4ccccc4)[C@H](c4ccccc4)OC(=O)[C@H]3[C@@H]2C(=O)O)cc1 | -0.596
4 | O=C1O[C@@H](c2ccccc2)[C@@H](c2ccccc2)N2[C@@H](c3ccc(OCCO)cc3)[C@]3(C(=O)Nc4ccccc43)[C@@H](C(=O)O)[C@H]12 | 0.273
5 | C=C(/C(=C/C[C@H](OC(C)=O)c1cccc(OCCO)c1)c1cnc2ccccc2c1)C(C)C | -0.105
6 | COc1ccc([Si](C)(C)[C@H]2[C@H](CCn3cc([C@H](O)c4ccccc4)nn3)O[C@@]3(C(=O)N(Cc4ccc(N5C(=O)c6cccc7cccc5c67)cc4)c4ccccc43)[C@@H]2C)cc1 | 0.538
7 | CCC(CC)C(O)C1C=CC2C(=O)N(c3ccccc3)C(=O)C2N1Nc1ccc(C(C)C)cc1 (stereo unspecified) | 0.948
8 | COC1OC[C@]2(C)[C@H]3C4=C(CN2C(=O)OC(C)(C)C)[C@H](C)C(CO)C(CO)C4CC[C@@H]13 (stereo partly specified) | 1.52
9 | COC(=O)[C@@]1(Cc2ccccc2N=[N+]=[N-])N=C(c2ccc(OCCCO)cc2)O[C@H]1c1ccccc1N=[N+]=[N-] | 1
10 | CC1CC/C=C\[C@H]2OC34C=CCN(C(C)C)C(=O)[C@H]3N(CCCCCCO)C(=O)[C@@H]4C2C(=O)O1 (stereo partly specified) | 0.417
11 | COC(=O)[C@@]1(Cc2ccc(OC)cc2)[C@H]2c3cc(C(=O)N4CCCC4)n(Cc4cccc5ccccc45)c3C[C@H]2CN1C(=O)c1ccccc1 | 1.08
12 | COc1ccc([Si](C)(C)[C@H]2[C@H](CC(=O)N(CCO)Cc3ccccc3)O[C@@]3(C(=O)N(Cc4cccc(N5CCOC5=O)c4)c4ccccc43)[C@@H]2C)cc1 | 0.0284
13 | Cc1cc(C)c(C(O)C2C=CC3C(=O)N(c4ccccc4)C(=O)C3N2Nc2ccc(C(C)C)cc2)c(C)c1 (stereo unspecified) | 1.08
14 | C=C(/C(=C/C[C@@H](OC(C)=O)c1cccc(OCCO)c1)c1cc(C(=O)OC)ccc1OC)C(C)C | -0.0171
15 | O=C1O[C@H](c2ccccc2)[C@H](c2ccccc2)N2[C@H]1[C@@H](C(=O)Nc1nc3ccccc3s1)[C@]1(C(=O)Nc3ccc(C#CC4(O)CCCCCC4)cc31)[C@H]2c1ccccc1OCCO | -0.353
16 | CN1C(=O)C2C=CC(C(O)C#Cc3ccccc3)N(Nc3ccccc3)C2C1=O (stereo unspecified) | 0.891
17 | C=CC[C@@]1(C(=O)N2CCOCC2)N=C(c2ccc(OCCCO)cc2)O[C@@H]1c1ccccc1CN=[N+]=[N-] | 1.18
18 | COc1cc(OC)c(C(O)C2C=CC3C(=O)N(C)C(=O)C3N2NC(=O)OC(C)(C)C)cc1Br (stereo unspecified) | 1.15

Row | Structure (SMILES) | composite z-score
19 | CC(C)(C)OC(=O)CC[C@]1(C(=O)NCc2ccccc2)N=C(c2ccc(OCCCO)cc2)O[C@H]1c1ccccc1CN=[N+]=[N-] | 0.545
20 | CCCCCCc1nc(C2CC2)cc2c1[Si](C(C)C)(C(C)C)O[C@H]2c1ccccc1 | -0.191
21 | COc1ccc(NC(=O)O[C@H]2[C@H](OC(=O)Nc3ccccc3)[C@H](OC(=O)Nc3ccccc3)[C@@H](OC)O[C@@H]2CO)cc1 | 0.816
22 | COc1ccc([Si](C)(C)[C@@H]2[C@@H](CCO)O[C@]3(C(=O)N(Cc4ccc(N5CCCCC5=O)cc4)c4ccccc43)[C@H]2C)cc1 | -0.756
23 | COC(=O)c1cn(C[C@@H](Cc2ccccc2)NC(=O)N[C@H](CO)CCc2oc(C(C)=O)c(C(=O)OC)c2C(=O)OC)nn1 | -0.255
24 | C=C(CCCC)/C(=C/C[C@@H](OC(=O)c1ccncc1)c1ccccc1OCCO)c1cnc2ccccc2c1 | 0.178
25 | O=C1NC(=O)C2C1C=CC(C(O)c1ccco1)N2Nc1ccccn1 (stereo unspecified) | 0.0668
26 | C=CCC(OC(C)=O)[C@@H]1[C@@H](N(Cc2cc3ccccc3o2)C(=O)c2ccc(C)cc2)c2cc(OCCCO)ccc2N1C(=O)Cc1ccc(OC)cc1 (stereo partly specified) | 0.33
27 | C=CCC(OC(C)=O)[C@@H]1[C@@H](N(Cc2ccc(-c3cccc(C(F)(F)F)c3)o2)C(=O)c2ccc(-c3ccccc3)cc2)c2cc(OCCCO)ccc2N1C(=O)c1ccc2ccccc2n1 (stereo partly specified) | 0.202
28 | CN1C(=O)C2C=CC(C(O)c3cccc(O)c3)N(Nc3ccccc3)C2C1=O (stereo unspecified) | 0.285
29 | CN1C(=O)C2C=CC(C(O)COCc3ccccc3)N(N(c3ccccc3)c3ccccc3)C2C1=O (stereo unspecified) | 0.815
30 | COCCCNC(=O)[C@]1(CCS(=O)(=O)c2ccccc2)N=C(c2ccc(OCCCO)cc2)O[C@@H]1c1ccccc1N=[N+]=[N-] | 0.698
31 | O=C1C2C=CC(C(O)c3ccccc3)N(Nc3ccccc3F)C2C(=O)N1c1ccccc1 (stereo unspecified) | 0.24
32 | CCOC(=O)c1ccc(NC(=O)O[C@H]2[C@H](OC(=O)Nc3ccc4c(c3)OCO4)[C@@H](OC(=O)Nc3ccc4c(c3)OCO4)[C@@H](OC)O[C@@H]2CO)cc1 | 0.157
33 | COc1ccc([Si](C)(C)[C@@H]2[C@@H](CC(=O)N3Cc4ccccc4C[C@H]3CO)O[C@]3(C(=O)N(C)c4ccccc43)[C@H]2C)cc1 | -0.174
34 | O=C(NCC(F)(F)F)[C@@H]1c2ccccc2C(=O)N(Cc2ccccc2C(F)(F)F)[C@H]1c1ccc(CO)cc1 | 0.805
35 | OCC1CC(c2ccccc2)=NO1 (stereo unspecified) | -0.354
36 | C=CCNC(=O)[C@@H]1[C@H]2C(=O)O[C@H](c3ccccc3)[C@H](c3ccccc3)N2[C@H](c2ccc(O)cc2)[C@@]12C(=O)N(C(=O)OCCOC)c1ccc(C#CC3(O)CCCCCC3)cc12 | 0.854
